Test results reported in PubChem BioAssay AID1063 (University of Pittsburgh Molecular Library Screening Center, 2008).
Among all 200,000 compounds or so, about 18,000 (9%) were called active. Many of the other results were omitted from the sample, so actives are more common in it than they were. A number with no mark means an inactive call. Cut-off read from the data, not from the text of the source: active = inhibition above about 50%; inactive = the rest.

experiment: Leishmania major promastigote growth inhibition, primary screen (AID 1063); settings: Leishmania major promastigotes, resazurin fluorescence viability; at 10 µM; active compounds read high;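 note: promastigotes grown with compound for 44 hours at 28 °C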

Compared with Cc1ccc(C)c(-n2ccnc2SCC(N)=O)c1, Cc1nc2cc(NC(=O)NC3CC3)ccc2n1C is lower in inhibition: -3.12% for the first, -6.22% for the second.

First: O=C(O)[C@@H]1CCCN1c1ncnc2sc3c(c12)CCC3
Second: COc1ncnc2sc3c(c12)CCCC3
The inhibition of the first is higher: -0.86% for the first, -1.31% for the second.

Going from O=C1c2ccccc2C(=O)N1CCC(O)C[N+](=O)[O-] (stereo not given) to COc1ccccc1NC(=O)c1c(Br)cnn1C, the inhibition falls from -0.84% to -1.37%.

Compared with Cc1ccc(Cl)cc1NC(=O)C1CCN(S(C)(=O)=O)CC1, Cc1nnsc1C(=O)Nc1cccc(Cl)c1C is lower in inhibition: 2.22% for the first, -7.14% for the second.

Going from COc1ccc(OC)c(C(=O)c2ccc(C(=O)O)cc2)c1 to COc1ccc(OC)c(C(=O)c2coc3ccc(OC)cc23)c1, the inhibition rises from -2.29% to 6.9%.

Compared with COc1ccc2cc(CCl)c(Cl)nc2c1, COc1ccc(OCC(=O)Nc2cc(C)c(Cl)cc2OC)c([N+](=O)[O-])c1 is lower in inhibition: 5.05% for the first, 0.64% for the second.

Compared with CCc1ccc(/C=C2\SC(N3CCOCC3)=NC2=O)cc1, O=C1N=C(N2CCOCC2)S/C1=C\C=C/c1ccccc1 is lower in inhibition: 12.3% for the first, 7.77% for the second.

Compared with COc1ccc(/C=C/C(=O)c2cc(Br)ccc(=O)c2O)cc1, COc1ccc(/C=C/C(=O)c2ccc(OC)cc2O)cc1 is higher in inhibition: -3.91% for the first, 7.64% for the second.

Compared with O=C(COc1ccccc1)Nc1ccc(N2CCN(C(=O)c3cccs3)CC2)cc1, COc1cccc(-c2ccc(SCC(=O)N3CCN(c4ccccc4)CC3)nn2)c1 is higher in inhibition: -3.12% for the first, 4.58% for the second.

Compared with C=CCn1nc(-c2ccccc2)c2c(C)onc2c1=O, c1ccc(-c2cc(N3CCCCC3)c3ccccc3n2)cc1 is higher in inhibition: 2.35% for the first, 43.1% for the second.

Going from COc1ccc(-c2nc3cc([N+](=O)[O-])ccc3o2)cc1OC to COc1ccc(CCNC(=O)C(=O)NCc2ccccc2C)cc1OC, the inhibition rises from -4.49% to -0.59%.

Compared with O=C(Nc1ccc(N2CCOCC2)cc1)c1ccc2c(c1)OCO2, CN1CCN(C(=O)C2=C[C@H](c3ccc4c(c3)OCO4)C[C@H](OCc3ccc(CO)cc3)O2)CC1 is higher in inhibition: -0.26% for the first, 5.67% for the second.

Going from CCc1ccc(CN(C)C(=O)CCc2nnc(-c3ccc(-c4ccccc4)cc3)o2)nc1 to O=C(CSc1ccc(-c2cccs2)nn1)Nc1ccccc1F, the inhibition falls from 25.8% to 10.6%.

First: Clc1cccc(N=C2NN=C(c3ccc4c(c3)OCCO4)CS2)c1
Second: CS(=O)(=O)N(CC(=O)N1CCN(Cc2ccccc2)CC1)c1ccc2c(c1)OCCO2
The inhibition of the first is higher: 4.41% for the first, -0.45% for the second.

Going from O=C(NNC1=C(C(=O)C(F)(F)F)CCC1)c1ccncc1 to CC(C)(C)NC(=O)c1ccc(Cn2cc(C(F)(F)F)ccc2=O)cc1, the inhibition rises from -0.87% to -0.17%.

First: Cc1cc(Oc2ccccc2)nc(N2CCOCC2)n1
Second: Fc1cnc(N2CCOCC2)nc1NCc1ccccc1
The inhibition of the first is lower: -4.03% for the first, 0.72% for the second.

Going from CC(CN1CCOCC1)c1ccccc1 (stereo not given) to CC(Nc1nc(N2CCN(CCO)CC2)nc2ccccc12)c1ccccc1 (stereo not given), the inhibition rises from 5.49% to 16.7%.

First: C(=N/Nc1cc(N2CCOCC2)nc(N2CCOCC2)n1)/c1ccccc1
Second: N#C/C(=C\c1ccc(-c2cccc([N+](=O)[O-])c2)o1)C(=O)NCCN1CCOCC1
The inhibition of the first is lower: -1.17% for the first, 17.4% for the second.

First: COc1cc(C(=O)NCc2ccc(-n3cccc3)cc2)cc(OC)c1OC
Second: CCO[C@H]1OC(C(=O)NCc2ccccc2)=C[C@@H](c2coc3ccccc3c2=O)[C@@H]1CCCO
The inhibition of the first is higher: 23% for the first, 8.75% for the second.

First: Cc1ccc(C2NC(C(=O)O)CS2)cc1 (stereo not given)
Second: Cc1cccc(NC(=S)NC(=O)c2ccc(Br)o2)c1
The inhibition of the first is lower: -9.29% for the first, -3.34% for the second.

First: CNC(=O)C(=O)N/N=C/c1ccccn1
Second: Cc1cc(C)c([N+](=O)[O-])cc1-c1ccc(/C=N/NC(=O)c2nonc2N)o1
The inhibition of the first is lower: -7.18% for the first, 14.1% for the second.

Compared with O=C(/C=C/c1c(F)cccc1Cl)Nc1nn[nH]n1, N#C/C(=C\c1ccccc1C(F)(F)F)C(=O)Nc1ccccc1F is higher in inhibition: -6.22% for the first, 7.15% for the second.

First: Cc1cccc(C(=O)NCC(=O)OCC(=O)N2CC3(C)CC2CC(C)(C)C3)c1 (stereo not given)
Second: COc1ccccc1C(=O)N1CC2(C)CC1CC(C)(C)C2 (stereo not given)
The inhibition of the first is higher: 43.9% for the first, -5.56% for the second.

Going from CCCCOC(=O)c1ccc(NC(c2ccc(C)cc2)P(=O)(OC)OC)cc1 (stereo not given) to CCOP(=O)(OCC)C(Nc1ccc([N+](=O)[O-])cc1)c1ccc(Cl)cc1 (stereo not given), the inhibition rises from 2.9% to 36.9%.

First: CC(=O)n1cc([C@H]2C=C(C(=O)N3CCOCC3)O[C@@H](OCc3ccc(CO)cc3)C2)c2ccccc21
Second: CCO[C@H]1OC(C(=O)N2CCCCCCC2)=C[C@@H](c2ccc(C(F)(F)F)cc2)[C@@H]1CCCO
The inhibition of the first is higher: 0.43% for the first, -8.31% for the second.

For CC1(C)CN=C(N2CCN(c3ncnc4sc5c(c34)CCCC5)CC2)S1, the inhibition was 100% (active).
For COc1ccc2occ(C(=O)c3ccc(N=C(C)N(C)C)cc3)c2c1, the inhibition was 100% (active).
For O=C1N=C(N2CCCC2)S/C1=C\c1cccc(Br)c1, the inhibition was 96.6% (active).
With COc1ccc(C(=O)/C=C/c2ccc(OC3CSC3)cc2)cc1 the inhibition was 75.7% (active).
With Cc1nnc(-c2ccc(Oc3ccc(C)c(C)c3)c([N+](=O)[O-])c2)o1 the inhibition was 64.6% (active).
In the case of c1ccc(CN2CCC(N=C3NN=C(c4ccc5c(c4)OCCO5)CS3)CC2)cc1, the inhibition is reported as 75.9% (active).
With CC(Nc1nc(N2CCCC2)nc2ccccc12)c1ccccc1 (stereo not given) the inhibition was 100% (active).
For c1ccc2c(NC3C4CC5CC(C4)CC3C5)nc(N3CCOCC3)nc2c1 (stereo not given), the inhibition was 69.9% (active).
In the case of CC(Nc1nc(N2CCOCC2)nc2ccccc12)c1ccccc1 (stereo not given), the inhibition is reported as 54.2% (active).
With Cc1ccc(-c2ccc(/C=N/NC(=O)CN3CCOCC3)o2)cc1[N+](=O)[O-] the inhibition was 96.8% (active).
In the case of CNC(=O)/C(C#N)=C/c1c(F)cccc1Cl, the inhibition is reported as 99.2% (active).
With Cc1nnnn1/C(=C\c1ccccc1)C(=O)OCC(=O)N1CC2(C)CC1CC(C)(C)C2 (stereo not given) the inhibition was 100% (active).
For CCOP(=O)(OCC)C(Nc1cccc(C)c1)c1ccc(F)cc1 (stereo not given), the inhibition was 61.2% (active).
For CC(=O)n1cc([C@@H]2C=C(C(=O)N3CCN(Cc4ccc5c(c4)OCO5)CC3)O[C@H](OCc3ccc(CO)cc3)C2)c2ccccc21, the inhibition was 78.9% (active).
For CCO[C@H]1OC(C(=O)N2CCN(Cc3ccccc3)CC2)=C[C@@H](c2cn(C(C)=O)c3ccccc23)[C@@H]1CCCO, the inhibition was 71.4% (active).
